# An excerpt weighted towards active compounds, which were near 4.1% of everything screened.
# hgDAF-12 ag – agonists of H. glycines DAF-12 nuclear receptor. hit rate 1.8% among 370,000. AID 687014. HEK293 GAL4-hgDAF12 UAS-luciferase reporter, agonist luminescence; normalized to butyrate control. activation, % at 6.8 µM;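 active means activation above a cutoff set at the mean of all screened compounds plus 3 SD, cut at about 10% in these data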;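 further: 0% = DMSO wells and 100% = sodium butyrate wells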
# DAX1 inh-1 – inhibits human nuclear receptor DAX1; hit rate 0.99% among 340,000; HEK293 Gal4-DAX1 luciferase reporter, luminescence; inhibition, % at 6.75 µM;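 active means inhibition above the mean over all tested compounds plus 3 SD, cut at about 4.2% in these data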;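 further: 0% = DAX1-transfected cells with DMSO and 100% = empty-vector control cells with DMSO; inhibition shows as a rise in luminescence from relieved DAX1 repression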
# Target sequence (P51843 207-470 limits assumed): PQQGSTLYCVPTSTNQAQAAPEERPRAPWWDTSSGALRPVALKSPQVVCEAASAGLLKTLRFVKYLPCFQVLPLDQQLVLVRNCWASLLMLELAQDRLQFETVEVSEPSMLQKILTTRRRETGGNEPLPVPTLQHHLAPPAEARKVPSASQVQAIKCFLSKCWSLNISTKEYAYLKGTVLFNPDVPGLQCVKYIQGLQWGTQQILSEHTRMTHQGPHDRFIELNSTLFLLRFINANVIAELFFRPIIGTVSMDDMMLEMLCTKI
# DAX1 inh-2 – blocks DAX1 repression of SF-1 activated StAR promoter; hit rate 1.1% among 370,000; HEK293T StAR-luciferase reporter, SF-1/DAX-1 repression relief; inhibition, % at 6.8 µM; AID 652010;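 active means inhibition above the mean over all tested compounds plus 3 SD, cut at about 3.6% in these data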;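 further: 0% = DAX-1 cells with DMSO and 100% = cells lacking DAX-1 with DMSO; higher inhibition means more luminescence from relief of DAX-1 repression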
# hcDAF12 agonist – activates DAF-12 receptor from parasite H. contortus | HEK293 hcDAF-12 lit1-tk-luc reporter, luminescence; 0% DMSO, 100% Δ7-dafachronic acid | activation, % at 6.8 µM | AID 652067 | hit rate 1.4% among 370,000;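 active means activation above the mean of all tested compounds plus 3 SD, cut at about 5.5% in these data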;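 further: 100% = response to 3 µM Δ7-dafachronic acid high control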
# ssDAF12 agonist – activates DAF-12 receptor from parasite S. stercoralis; HEK293 ssDAF-12/GRIP1 lit1-tk-luc reporter, luminescence; % of 3 µM dafachronic acid response; activation, % at 6.8 µM; hit rate 1% among 370,000;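 active means activation above the mean over all tested compounds plus 3 SD, cut at about 0.9% in these data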;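 further: 0% = DMSO-only wells and 100% = 3 µM delta7-dafachronic acid wells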
# hgDAF12 ag – confirmation of H. glycines DAF-12 agonists. shares compounds with hgDAF-12 ag. HEK293 GAL4-hgDAF12 luciferase reporter, agonist mode; percent of butyrate response. activation, % at 6.8 µM. hit rate 80% among 3,300. AID 743050;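 active means mean activation over triplicate wells above the hit cutoff derived from the earlier primary screen, cut at about 11% in these data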;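 further: 0% = DMSO low control and 100% = 2 mM sodium butyrate high control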
# LXR ag 2 – counter-screen for DAF-12 agonists: agonists of human LXR-beta. shares compounds with hgDAF-12 ag. AID 743051. activation, % at 6.8 µM. 3,300 tested, under 10 active. HEK293 Gal4-LXR luciferase reporter, 24 h;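 active means mean activation of the triplicate above a set limit carried over from the primary screen, none filed active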
# An asterisk follows results filed as active; . = no result shown.
SMILES,hgDAF-12 ag,DAX1 inh-1,DAX1 inh-2,hcDAF12 agonist,ssDAF12 agonist,hgDAF12 ag,LXR ag 2
C#CCN1C(=O)[C@]2(OCCC=C[C@H]2C)c2ccccc21,0.5,.,1.6,0.8,-0.9,.,.
COc1cccc([C@@H]2NC(=O)C/C=C/[C@H](C)[C@H](c3cccc(OC)c3)NC(=O)C/C=C/[C@@H]2C)c1,-2.1,.,-0.9,-0.3,-0.2,.,.
Cc1ccc(Cc2c(-c3ccc(Cl)cc3)nc3ccc(Cl)cn23)cc1,3.5,2.7,2.2,-0.8,0.2,.,.
CC(=O)N1CCC(=NNC(=O)c2cccs2)CC1,14.4*,5.3*,4.0*,5.2,0.3,8.6,0.2
O=C(NC1CC1)c1ccc(-c2cnc3cccnn23)cc1,14.2*,.,4.4*,0.8,-1.0,8.8,0.2
O=C(/C=C/c1ccc(Br)o1)Nc1nccs1,14.4*,1.8,1.4,5.8*,0.0,14.6*,0.4
O=C(/C=C/c1ccc(Cl)c(Cl)c1)NC1=NCCS1,13.4*,0.5,0.9,3.4,-0.1,10.5*,0.2
COc1cccc(/C=N/NC(=S)Nc2cccc(C(=O)O)c2)c1O,16.8*,-4.6,1.5,-0.7,-0.6,3.8,0.1
CC(=O)N1CCc2cc(N=NC3=C(O)CC(C)(C)CC3=O)ccc21,14.9*,3.2,3.9*,2.5,-0.2,16.9*,1.0
O=c1c(O)c(-c2ccc(O)cc2)oc2cc(O)cc(O)c12,15.0*,2.9,1.6,1.8,-0.8,4.8,0.3
Cn1c(-c2ccc(N)cc2)nc2ccccc21,8.1,1.2,1.0,1.4,-0.6,.,.
CCOc1ccc(C2N(c3ccc(Cl)cc3)C(=O)C3CCCN32)cc1OC (centres undefined),1.3,0.9,1.7,1.8,-0.8,.,.
CCOC(=O)Nc1ccc2c(c1)C(=NO)c1ccccc1-2,18.1*,2.9,2.8,3.9,0.7,12.6*,0.6
Cc1cc(NO)nc(-c2ccc(Br)cc2)n1,13.3*,2.4,0.4,3.8,0.3,19.1*,0.6
c1ccc(CSc2ccc(-c3ccccn3)nn2)nc1,15.8*,1.1,3.1,3.3,-0.5,10.0,0.5
COc1cccc(C(=O)Nc2cc3c(cc2Cl)OCCCO3)c1,13.9*,2.4,3.5,1.6,0.1,14.2*,0.5
CCOC(=O)[C@]12CCCC=C1N(CCCOC)C(=O)[C@@H]2CC(=O)N1CCSCC1,-1.5,.,0.2,-1.6,-1.1,.,.
Cc1ccc(-c2cn3cccnc3n2)cc1,15.1*,1.1,2.0,2.3,-0.6,11.2*,0.4
CN1CCS/C1=C/C=C1\SC(=S)N(CC(=O)O)C1=O,1.6,-0.3,-0.2,1.7,-0.4,.,.
COc1cccc(-c2nc(=S)c3c(o2)CCCC3)c1,13.4*,5.1*,3.7*,2.4,-0.4,17.3*,0.4
O=C(CC(=O)c1ccccc1O)c1cccc(F)c1,.,0.3,.,.,.,.,.
COc1ccc(CCNC(=O)Nc2ccccc2[N+](=O)[O-])cc1,15.6*,.,2.1,0.9,-1.1,4.8,0.2
COc1nc(-c2ccccc2)nnc1-c1ccccc1,15.1*,2.1,3.2,15.3*,1.3*,20.1*,0.8
O=C(Nc1ccc2sccc2c1)c1cccc(N2C(=O)CCC2=O)c1,16.9*,1.3,4.2*,1.6,-0.4,12.8*,0.3
c1ccc(-c2cc3nccc(-c4ccccn4)n3n2)cc1,22.8*,3.9,1.3,4.1,0.2,16.0*,0.6
SMILES,hgDAF-12 ag,DAX1 inh-1,DAX1 inh-2,hcDAF12 agonist,ssDAF12 agonist,hgDAF12 ag,LXR ag 2
COc1ccc(-c2c(C(=O)c3ccccc3)[nH]c(N)c2C(=O)c2c[nH]c3ccccc23)cc1OC,0.6,.,.,3.0,-0.6,.,.
c1cncc(-c2nc3ccccc3s2)c1,5.5,-0.5,1.1,1.8,-0.7,.,.
Cc1cc(OCCCC(=O)NC2=NCCS2)ccc1Cl,2.9,-1.8,1.1,0.6,-1.4,.,.
COCc1cc(N2CCN(C(=O)OC(C)(C)C)C[C@H]2C)ccc1N1CC[C@H](O)C1,-6.4,.,-0.3,-2.5,-1.2,.,.
Cc1ccc(NC(=O)c2cc(-n3cnnc3)ccc2Cl)cc1,-1.1,-0.1,0.7,-0.6,-1.4,.,.
O[C@H](COc1ccc(Cl)cc1)CN1CCC(C(O)(c2ccccc2)c2ccccc2)CC1,0.2,.,0.0,1.4,-1.5,.,.
Cc1occc1C(=O)N/N=C/c1cnn(C)c1C,15.8*,1.7,3.2,2.9,0.4,8.6,0.4
COc1ccc(-c2cn3c(C)c(C(=O)NC(C)(C)C)sc3n2)cc1,17.9*,1.8,3.3,6.0*,0.8,11.5*,0.5
Cc1c(C(=O)NCCc2ccccc2)oc2ccccc12,15.6*,2.2,2.5,4.1,-0.4,14.2*,0.7
O=C(Cn1nnc2ccccc21)c1ccc(Br)cc1,1.5,1.5,1.2,-0.3,-1.5,.,.
Cc1nnc(SCC(=O)Nc2ccc(-c3nc4ccccc4s3)cc2)s1,19.8*,3.1,3.6,6.0*,0.6,19.7*,1.0
O=C(Nc1nc2ccccc2s1)c1cccc(N2C(=O)CCC2=O)c1,6.7,0.7,3.1,3.0,0.0,.,.
Cc1ccc(Cn2nnc3c2-c2cc(F)ccc2S(=O)(=O)N(C(C)(C)C)C3)cc1,-3.3,.,0.3,-1.7,-0.2,.,.
CCOC(=O)N1CCN(C(=O)c2cc(COc3ccc(OC)cc3Cl)on2)CC1,2.2,2.3,-0.8,-0.4,-1.2,.,.
CCCCSc1ncc(C(=O)OCC)c(N)n1,15.1*,2.5,3.7*,3.7,0.6,11.3*,0.8
O=C(Nc1ccc(Cl)cc1)c1ccc2nsnc2c1,18.4*,3.9,2.1,2.8,0.2,15.3*,0.5
O=C(Nc1ccn(Cc2ccccc2)n1)c1ccc(F)cc1,17.0*,-1.1,0.3,3.7,0.9,12.8*,0.5
Cc1ccc(C(=O)CSc2nnc(-c3ccccn3)n2-c2ccccc2)cc1,1.9,.,-0.3,-2.6,-1.3,.,.
COc1ccc(-n2cc(-c3ccccc3)nc2SC)cc1,15.0*,2.9,2.0,3.5,-0.8,11.4*,0.4
COc1ccccc1-c1noc(-c2ccccc2)n1,13.7*,1.9,3.7*,5.3,0.7,18.8*,0.8
O=C(N/N=C/c1ccccc1)c1[nH]ncc1Br,15.2*,4.2*,1.9,1.5,-0.3,13.6*,0.3
C[C@H]1COc2cccc(N3CCSCC3)c2S(=O)(=O)N1C,-1.8,.,-0.9,1.6,-2.1,.,.
CCOC(=O)N1CCN(C(=O)C[C@H]2C(=O)N(CCCOC)C3=CCCCC[C@]32C(=O)OC)CC1,-2.1,.,1.5,-1.2,-2.0,.,.
O=C(NCc1cccs1)c1cc(-c2ccc(O)cc2)on1,14.8*,5.7*,2.6,4.2,-0.8,18.0*,0.7

# From PubChem
